Cav3 T inh = Cav3.2 calcium influx blockers – cell-based, Fluo-4 calcium fluorescence, FDSS, MLSMR library, primary screen; Voltage-dependent T-type calcium channel subunit alpha-1H (Homo sapiens), O95180; 100,000 tested, 4% active; Cav3.2-expressing cells; stronger effect = lower value; B-score at 10 µM;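 active means single-dose well whose peak fluorescence ratio is a statistical outlier from its plate by either plate-standardised score or position-corrected B-score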
CYP2C9 inh = blockers of cytochrome P450 2C9 activity – biochemical, luminescence, ADME assay, primary screen | P11712 | CYP2C9 Supersomes, luciferin-H conversion | inhibition, % at 5 µM | 96,000 tested, 20% active;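 active means blocking of liver enzyme CYP2C9 beyond about 50% at 5 µM, limit read from the data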
CYP2C19 inhib = blockers of cytochrome P450 2C19 activity – biochemical, luminescence, ADME assay, primary screen; 96,000 tested, 21% active; AID 778, 2007; CYP2C19 Supersomes, luciferin-H EGE luminescence, 30 min; P33261; inhibition, % at 5 µM;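 active means CYP2C19 inhibition above a set limit at 5 µM in the primary screen, cut at about 50% in these data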;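 further: plate controls were negative control wells for no effect and 2.5 mM tranylcypromine positive control for full effect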
CYP2C19 act = human CYP2C19 activators, primary screen, biochemical, luminescence. Cytochrome P450 2C19 (Homo sapiens), P33261. recombinant CYP2C19, luciferin-H EGE luminescence; stronger effect = higher value; 0 = fully inhibited enzyme, 1 = untreated enzyme. activation factor at 5 µM. 96,000 tested, under 10 active. AID 1025, 2008;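 active means activation factor of at least 2 at 5 µM in the primary screen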;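 further: 0 = wells with 2.5 mM tranylcypromine and 1 = vehicle-only wells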
CYP2C9 act = human CYP2C9 activators, primary screen, biochemical, luminescence. activation factor at 5 µM. Cytochrome P450 2C9 (Homo sapiens), P11712. recombinant CYP2C9, luciferin-H conversion; stronger effect = higher value; factor 1 = untreated enzyme, 0 = blocked. AID 1024, 2008. 96,000 tested, 1.4% active;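 active means activation factor of 2 or more for CYP2C9 at a 5 µM dose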;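 further: 0 = sulfaphenazole-blocked wells and 1 = vehicle-only wells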
The depositor's hits bear a star; · = no result given. A selection: hits, their analogues and other compounds. The true share with any hit is near 27%.

SMILES	Cav3 T inh	CYP2C9 inh	CYP2C19 inhib	CYP2C19 act	CYP2C9 act
CC1(C2CC2)NC(=O)NC1=O (stereo not drawn)	0.015	-11	-3	1	1.1
CCO[C@H]1OC(C(=O)NCc2ccccc2)=C[C@@H](C2CC2)[C@@H]1CCCO	-0.26	·	·	·	·
CCN(CC)c1ccc(NC(=O)c2cccc(OC)c2)c(C)c1	-1.2	-150	-3	1	2.5*
CNC(=O)CN(C1CCCCC1)S(=O)(=O)c1ccc(OC)c(Cl)c1	0.33	24	16	0.8	0.8
CCOC(=O)/C(N=Nc1c(Br)cc(Br)cc1Br)=C(\C)O	-0.63	22	18	0.8	0.8
CC1CC(C)CN(C(=O)Cn2c(SCC(=O)N3CCc4ccccc4C3)nc3ccccc32)C1 (stereo not drawn)	-8.4*	·	·	·	·
Cc1ccc(S(=O)(=O)C(C#N)c2nc3ccccc3nc2N2CC(C)OC(C)C2)cc1C (stereo not drawn)	-4.2*	46	1	1	0.5
CCCc1nnc(SCC(=O)N2CCCC(C)C2)n1CC1CCCO1 (stereo not drawn)	0.36	1	23	0.8	1
COc1ccc(-c2nnn(CC(=O)NC3CCCc4ccccc43)n2)cc1OC (stereo not drawn)	-0.035	1	64*	0.4	1
O=C(C1CCN(S(=O)(=O)c2cccnc2)CC1)N1CCN(c2cccc(Cl)c2)CC1	-0.23	-13	42	0.6	1.1
O=C(Nc1ncc(C(F)(F)F)cc1Cl)C1COc2ccccc2O1 (stereo not drawn)	-0.56	21	80*	0.2	0.8
COC(C)(C)[C@]12CC(O)(c3ccccc3)ON1[C@H]1CCCCC1N2O (stereo partly drawn)	-0.77	-19	30	0.7	1.2
CC(=O)Nc1cccc(Oc2ccc(-c3noc(C)n3)cc2)c1	-0.58	57*	76*	0.2	0.4
CCCCCOC(=O)C1[C@H]2C(=O)N(CCCOC)C[C@]23C=C[C@H]1O3 (stereo partly drawn)	-0.026	0	-3	1	1
COc1ccc2c(c1)c(C(O)CN1CCC(Cc3ccccc3)CC1)c(C)n2C (stereo not drawn)	·	1	0	1	1
O=C(CCc1nc(-c2ccccc2)no1)NCc1ccco1	-0.29	59*	57*	0.4	0.4
COc1ccc(-c2n[nH]c(C)c2-c2cnn(-c3ccccc3)c2)c(O)c1C	-0.099	52*	39	0.6	0.5
CCCc1c(OCCCCc2nn[nH]n2)ccc(C(C)=O)c1O	0.19	·	·	·	·
COc1ccc(Cl)c(NCCC(=O)O)c1	0.51	·	·	·	·
COc1ccccc1N1CCN(C(=O)/C=C/c2ccc3c(c2)OCO3)CC1	0.0021	34	37	0.6	0.7
O=C(N1CCOCC1)N1CCN(c2ccccc2F)CC1	0.086	-9	11	0.9	1.1
O=C(C1=C[C@@H](C2CCCCC2)C[C@@H](OCCCCO)O1)N1CCN(Cc2ccc3c(c2)OCO3)CC1	-2.3	·	·	·	·
COc1ccc(Nc2nc(NCc3ccco3)nc(N/N=C/c3ccccc3)n2)cc1	-7.6*	61*	-5	1	0.4
Cc1ccc(C(c2nnnn2C2CCCC2)N2CCN(c3nc4ccccc4s3)CC2)cc1 (stereo not drawn)	-8.1*	·	·	·	·
COc1ccc(-n2c(Cc3cc(=O)[nH]c(=O)[nH]3)nnc2SCC(=O)Nc2ccccc2)cc1	·	-10	-18	1.2	1.1
SMILES	Cav3 T inh	CYP2C9 inh	CYP2C19 inhib	CYP2C19 act	CYP2C9 act
COc1ccc(S(=O)(=O)c2ccc(OC)c(OC)c2)cc1OC	·	-63	79*	0.2	1.6
COc1ccc(OC)c(NC(=O)CN(c2ccc(OC)c(Cl)c2)S(C)(=O)=O)c1	-0.033	63*	39	0.6	0.4
CCC(=O)Nc1cccc(-c2nnc(SCC(=O)c3ccccc3)n2C)c1	1.2	10	41	0.6	0.9
COc1ccc(CC(=O)Nc2ccc(-c3noc(-c4cccc(OC)c4)n3)cc2)cc1	-4.2*	23	12	0.9	0.8
CC(C)(C)NC(=O)Cn1c(SCC(=O)NC2CCCCC2)nc2ccccc21	1.5	-12	-3	1	1.1
CN(C)CCNCc1ccccc1OC1CCCC1	0.057	-17	-17	1.2	1.2

Screening results (PubChem)
